This note sets out measurements from ChEMBL document CHEMBL1961873, “Compounds: GSK PKIS; Assays: Nanosyn kinase panel” (2012).

The target in assay [1] is CDK3/Cyclin E (Homo sapiens) (UniProt P24864+Q00526). The settings on record: at 1 µM.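 Note: each figure is a mean percent inhibition of the CDK3/cyclin E complex.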
For assay [2], the target named is Cyclin-dependent kinase 4 (Homo sapiens) (UniProt P11802). The settings on record: at 0.1 µM.
Assay [3] has the same target. The note with it: at 1 µM.
For assay [4], the target named is Cyclin-dependent kinase 5 (Homo sapiens) (UniProt Q00535). The settings on record: at 0.1 µM.
Sequence of Cyclin-dependent kinase 5 (Homo sapiens) (Q00535 whole entry, looked up): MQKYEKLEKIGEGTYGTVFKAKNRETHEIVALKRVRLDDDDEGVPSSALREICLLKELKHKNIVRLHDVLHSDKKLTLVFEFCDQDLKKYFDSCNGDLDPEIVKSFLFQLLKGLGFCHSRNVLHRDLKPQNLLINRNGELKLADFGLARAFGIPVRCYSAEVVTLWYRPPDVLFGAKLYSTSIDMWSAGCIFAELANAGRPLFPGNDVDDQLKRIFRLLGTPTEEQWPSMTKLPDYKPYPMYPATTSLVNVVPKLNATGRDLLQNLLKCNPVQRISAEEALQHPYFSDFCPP
Assay [5] has the same target. The note with it: at 1 µM.
The target of assay [6] is Cyclin-dependent kinase 6 (Homo sapiens) (UniProt Q00534). The settings on record: at 0.1 µM.
Sequence of Cyclin-dependent kinase 6 (Homo sapiens) (Q00534 whole entry): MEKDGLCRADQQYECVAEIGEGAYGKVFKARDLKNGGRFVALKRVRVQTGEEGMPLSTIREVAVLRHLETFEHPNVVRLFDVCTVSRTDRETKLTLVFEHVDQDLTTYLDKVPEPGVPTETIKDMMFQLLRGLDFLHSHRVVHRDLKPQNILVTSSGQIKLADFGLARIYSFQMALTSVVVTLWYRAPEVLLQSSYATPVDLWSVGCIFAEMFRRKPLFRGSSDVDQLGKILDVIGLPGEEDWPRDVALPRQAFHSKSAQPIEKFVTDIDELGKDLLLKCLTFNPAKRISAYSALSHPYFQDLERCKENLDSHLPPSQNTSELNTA
Assay [7] shares this target. The note with it: at 1 µM.
Assay [8] has as its target Dual specificity protein kinase CLK2 (Homo sapiens) (UniProt P49760). The settings on record: at 0.1 µM.
For assay [9] the target is unchanged. The note with it: at 1 µM.
For assay [10], the target named is Dual specificity protein kinase CLK3 (Homo sapiens) (UniProt P49761). The settings on record: at 0.1 µM.
Sequence of Dual specificity protein kinase CLK3 (Homo sapiens) (P49761 whole entry, looked up): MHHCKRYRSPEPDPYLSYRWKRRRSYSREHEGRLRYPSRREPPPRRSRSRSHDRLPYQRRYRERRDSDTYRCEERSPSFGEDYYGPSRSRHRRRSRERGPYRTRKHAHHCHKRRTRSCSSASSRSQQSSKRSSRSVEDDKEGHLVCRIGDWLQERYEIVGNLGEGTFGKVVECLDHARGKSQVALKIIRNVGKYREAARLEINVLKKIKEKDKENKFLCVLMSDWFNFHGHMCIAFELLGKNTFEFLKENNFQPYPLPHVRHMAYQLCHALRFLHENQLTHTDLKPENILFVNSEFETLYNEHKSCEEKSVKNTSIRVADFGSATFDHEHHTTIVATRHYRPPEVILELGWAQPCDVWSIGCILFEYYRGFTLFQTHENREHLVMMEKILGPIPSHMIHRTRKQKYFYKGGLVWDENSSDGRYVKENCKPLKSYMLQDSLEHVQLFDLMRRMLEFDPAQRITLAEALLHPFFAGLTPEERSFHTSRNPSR

Sequence of Dual specificity protein kinase CLK2 (Homo sapiens) (P49760 whole entry, looked up): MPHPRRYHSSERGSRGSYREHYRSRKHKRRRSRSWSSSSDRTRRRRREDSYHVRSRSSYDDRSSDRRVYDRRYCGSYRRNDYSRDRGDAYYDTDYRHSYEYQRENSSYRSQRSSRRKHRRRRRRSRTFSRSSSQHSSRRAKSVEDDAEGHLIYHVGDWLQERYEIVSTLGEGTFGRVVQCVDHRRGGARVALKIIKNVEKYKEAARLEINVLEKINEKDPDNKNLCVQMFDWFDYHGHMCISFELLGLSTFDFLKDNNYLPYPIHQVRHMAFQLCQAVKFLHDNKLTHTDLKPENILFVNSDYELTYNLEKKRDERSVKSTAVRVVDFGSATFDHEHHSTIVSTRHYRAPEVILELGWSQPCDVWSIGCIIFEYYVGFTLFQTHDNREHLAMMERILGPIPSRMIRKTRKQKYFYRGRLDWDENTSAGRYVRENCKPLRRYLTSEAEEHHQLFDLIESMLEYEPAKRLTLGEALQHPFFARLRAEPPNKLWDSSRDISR
Sequence of CDK3/Cyclin E (Homo sapiens) (P24864 whole entry, looked up): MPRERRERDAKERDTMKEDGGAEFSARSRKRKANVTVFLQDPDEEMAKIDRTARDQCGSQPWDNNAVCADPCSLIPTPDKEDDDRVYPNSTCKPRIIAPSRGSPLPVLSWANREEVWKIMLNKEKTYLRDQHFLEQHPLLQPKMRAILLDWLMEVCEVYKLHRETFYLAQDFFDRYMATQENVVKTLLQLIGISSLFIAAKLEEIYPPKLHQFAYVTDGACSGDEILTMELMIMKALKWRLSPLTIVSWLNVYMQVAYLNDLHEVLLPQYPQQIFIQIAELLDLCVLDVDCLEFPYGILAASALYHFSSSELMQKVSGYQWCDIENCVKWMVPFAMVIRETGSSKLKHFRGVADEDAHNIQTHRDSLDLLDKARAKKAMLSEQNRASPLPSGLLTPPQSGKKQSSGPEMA
Sequence of CDK3/Cyclin E (Homo sapiens) (Q00526 whole entry, looked up): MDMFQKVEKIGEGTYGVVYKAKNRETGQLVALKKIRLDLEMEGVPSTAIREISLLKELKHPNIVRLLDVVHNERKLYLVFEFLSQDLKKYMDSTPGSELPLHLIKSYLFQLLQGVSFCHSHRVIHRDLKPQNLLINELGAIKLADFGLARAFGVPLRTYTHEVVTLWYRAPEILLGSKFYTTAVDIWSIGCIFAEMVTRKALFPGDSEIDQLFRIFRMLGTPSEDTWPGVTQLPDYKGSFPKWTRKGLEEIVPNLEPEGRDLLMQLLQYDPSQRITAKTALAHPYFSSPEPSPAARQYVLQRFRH
Sequence of Cyclin-dependent kinase 4 (Homo sapiens) (P11802 whole entry): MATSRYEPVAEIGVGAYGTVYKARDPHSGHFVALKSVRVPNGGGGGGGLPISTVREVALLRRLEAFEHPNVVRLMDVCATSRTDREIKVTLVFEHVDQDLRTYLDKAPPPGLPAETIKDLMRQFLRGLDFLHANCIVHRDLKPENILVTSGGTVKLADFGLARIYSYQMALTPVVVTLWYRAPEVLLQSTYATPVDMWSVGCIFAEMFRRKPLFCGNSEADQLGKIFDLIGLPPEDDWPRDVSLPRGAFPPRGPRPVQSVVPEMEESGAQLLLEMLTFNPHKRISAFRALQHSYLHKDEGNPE

The term inhibition denotes the drop in the measured response relative to a control, in per cent. With `CCn1c(-c2nonc2N)nc2c(C#CC(C)(C)O)nc(OC[C@@H](N)c3ccccc3)cc21`, the inhibition in [1] was 0.99%; in assay [2] it was -0.22%; in assay [3] it was 0.8%; in assay [4], 0.35%; in assay [5], 0.49%; in [6], -0.27%. The inhibition in assay [7] is -0.99%; in [8] it was 0.81%; in assay [9], 2.4%; in assay [10] it was -0.31%.

For `CC1=C(C(=O)Nc2ccc3[nH]ncc3c2)C(c2ccc3ccccc3c2)CC(=O)N1` (stereo unspecified), the inhibition in assay [1] came to 2.9%; in assay [2], 2.41%; in assay [3] it was 2.46%; in assay [4], 1.12%; in [5], 3.42%; in assay [6], 3.45%. In addition, the inhibition amounted to 4.44% in assay [7], 1.34% in [8], 2.42% in assay [9] and 2.41% in assay [10].

On to `COc1cc2ncn(-c3cc(OCc4ccccc4C(F)(F)F)c(C(N)=O)s3)c2cc1OC`, for which the inhibition in assay [1] was -0.14%; in assay [2] it was -1.16%; in assay [3], 1.16%; in [4], -3.58%; in assay [5], -1.09%; in [6], -3.21%. For the same molecule, the inhibition is -1.7% in assay [7], 1.94% in assay [8], 6.82% in assay [9] and -2.62% in assay [10].

`O=C1NC(=O)C(c2ccccc2Cl)=C1Nc1cccc(O)c1`: the inhibition in assay [1] came to 19.4%; in assay [2] it was 7.12%; in assay [3], 25.4%; in assay [4], 4.62%; in assay [5], 26.6%; in [6], 7.16%. The inhibition in assay [7] came to 28.7%; in assay [8], 4.29%; in assay [9] it was 36.9%; in assay [10], 2.2%.

Regarding `COc1cccc(-n2ncc3c(N/N=C/c4cccc(F)c4)ncnc32)c1`, the inhibition in assay [1] was 5.59%; in [2] it was 0.03%; in assay [3], 22.1%; in assay [4] it was 3.4%; in assay [5], 34.2%; in assay [6] it was -5.64%. Moreover, the inhibition was 17.1% in assay [7], 2.25% in assay [8], 1.15% in [9] and -2.19% in assay [10].

Consider `COc1ccc(-c2coc3ncnc(N)c23)cc1`, for which the inhibition in assay [1] is 0.08%; in [2], 4.16%; in [3], 5.78%; in assay [4], 2.66%; in assay [5] it was 3.84%; in [7], 3.88%. In addition, the values for the inhibition in assay [8], in assay [9] and in [10] were 3.15%, 3.42% and 1.07%, respectively.

Take `CCn1c(-c2nonc2N)nc2ccncc21`: the inhibition in assay [1] was -0.78%; in assay [2] it was 1.15%; in [3], 3.35%; in assay [4] it was 0.45%; in [5] it was 1.71%; in [7], -1.56%. The figures for the inhibition in assay [8], in [9] and in assay [10] were 3.93%, 3.92% and -0.93%, respectively.

As to `NCc1ccc(-c2nc(-c3ccc(Cl)c(O)c3)c(-c3ccncc3)[nH]2)cc1`, the inhibition in assay [1] was -2.19%; in assay [2] it was 1.89%; in [3], 3.19%; in assay [4], 1.65%; in assay [5], 3.47%; in assay [6] it was -3.35%. The inhibition stood at 1.53% in assay [7], 2.01% in assay [8], 0.72% in [9] and 0.63% in assay [10].

With `Nc1ncnc2occ(-c3ccc(NC(=O)Nc4cc(C(F)(F)F)cc(C(F)(F)F)c4)cc3)c12`, the inhibition was 7.22% in assay [1]; 1.55% in [2]; 2.23% in assay [3]; 0.25% in assay [4]; 1.52% in assay [5]; -0.28% in [6]. Besides, the inhibition in assay [7] turned out to be 3.73%; in assay [8], 0.31%; in assay [9] it was 2.87%; in assay [10], 0.61%.

In the case of `COC(=O)Nc1nc2cc(Oc3cccc(NC(=O)Nc4cc(C(F)(F)F)ccc4F)c3)ccc2[nH]1`, the inhibition in assay [1] is -1.48%; in assay [2] it was 1.83%; in assay [3] it was 2.11%; in assay [4] it was 0.65%; in [5], 1.39%; in assay [6], -5.71%. Also, the inhibition in assay [7] was 1.18%; in assay [8] it was -0.8%; in [9], 1.04%; in assay [10], -0.93%.

For the molecule `CCc1cccc(NC(=O)Nc2ccc(Oc3ccc4nc(NC(=O)OC)[nH]c4c3)cc2)c1`, the inhibition in [1] was -1.16%; in [2] it was 0.97%; in assay [3] it was 1.5%; in assay [4], -0.16%; in [5] it was -0.09%; in assay [6] it was 7.42%. The inhibition in [7] was found to be 1.51%; in assay [8], 0.09%; in [9], 1.38%; in assay [10], 0.3%.

As for `N#Cc1c(NC(=O)c2cccc3ccccc23)sc2c1CCCC2`, the inhibition in [1] is -0.77%; in [2], 3.82%; in assay [3], 6.92%; in assay [4], 1.3%; in [5] it was 5.67%; in [7], 4.55%. Also, the inhibition was 1.29% in assay [8], 0.3% in assay [9] and 0.63% in [10].

On to `NC(=O)c1cccc(Nc2nccc(Nc3cccc4[nH]ncc34)n2)c1`, for which the inhibition is 23.7% in assay [1]; -0.82% in assay [2]; 5.05% in assay [3]; 1.84% in assay [4]; 14.1% in [5]; 0.2% in assay [6]. Besides, the inhibition in [7] amounted to 0.3%; in assay [8], 1.19%; in assay [9] it was 27.8%; in [10] it was 0.15%.

In the case of `COc1cc(C)c(NC(=O)CN(C)C)cc1Nc1nc(Nc2cccc(F)c2C(N)=O)c2cc[nH]c2n1`, the inhibition in assay [1] is 0.15%; in [2], 0.8%; in assay [3] it was 1.16%; in [4], -0.59%; in assay [5] it was -1.89%; in assay [6], -0.3%. Further, the inhibition in [7] came to 3.87%; in [8], 45.4%; in [9] it was 88.8%; in [10] it was 1.76%.

Turning to `CC1=C(C(=O)Nc2ccc3[nH]ncc3c2)C(c2ccc(Cl)c(Cl)c2)CC(=O)N1` (stereo unspecified), the inhibition in [1] is 0.2%; in assay [2], 0.92%; in assay [3], -0.63%; in assay [4], -0.73%; in [5], -0.62%; in assay [6], 2.47%. Further, the inhibition was found to be 0.05% in assay [7], 0.09% in assay [8], 4.18% in assay [9] and 0.34% in [10].

For the molecule `O=C1NC(=O)C(c2ccc(Cl)cc2)=C1Nc1ccc(Cl)c(C(=O)O)c1`, the inhibition in assay [1] was 1.13%; in [2] it was 0.08%; in assay [3], -0.02%; in [4] it was 0.36%; in assay [5], 1.75%; in assay [6], 4.89%. The inhibition in assay [7] is 5.18%; in assay [8], -0.15%; in assay [9], 1.55%; in assay [10], 1.39%.

As to `Cc1nn(C)c2cc(N(C)c3ccnc(Nc4cccc(S(N)(=O)=O)c4)n3)ccc12`, the inhibition in assay [1] was -0.68%; in assay [2] it was 1.72%; in assay [3], 4.46%; in [4] it was 0.41%; in assay [5], 2.78%; in [7], -0.34%. For the same molecule, the inhibition in assay [8] amounted to 0.73%; in [9], 0.86%; in [10], 1.2%.
